Screens deposited in PubChem by several laboratories.
CDK5 p35 inh: inhibitors of human CDK5/p35 kinase; Q00535+Q15078; Recombinant CDK5/p35, ADP-Glo luminescence, 60 min; inhibition, % at 10 µM; actives 0.01% (n = 330,000);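 active means highest replicate inhibition of at least 50% and at least 75% of replicates reaching 50%; inconclusive means only one of the two criteria met; inactive means both criteria failed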;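 further: plate controls were DMSO neutral control for no effect and GW8510 at 10 µM for full effect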
DYRK1A inh: blocks rat Dyrk1A kinase activity; Q63470; ADP-Glo luminescence, NFATc1 peptide; inhibition, % at 12.5 µM; actives 0.43% (n = 310,000); AID 504441; in the data active means inhibition above about 50%;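 further: plate controls were vehicle with enzyme for no effect and no enzyme for full effect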
Rtt109 Vps75: C. albicans Rtt109 histone acetyltransferase inhibition. Q5AAJ8. purified Rtt109/Vps75, ThioGlo CoA-SH fluorescence, 4 h. inhibition, % at 34.9 µM. actives 0.16% (n = 330,000). AID 540336;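 active means inhibition of at least 50% in every replicate; inconclusive means best replicate reaches 50% inhibition but some replicates fall short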
Target sequence (Q5AAJ8 whole entry, looked up): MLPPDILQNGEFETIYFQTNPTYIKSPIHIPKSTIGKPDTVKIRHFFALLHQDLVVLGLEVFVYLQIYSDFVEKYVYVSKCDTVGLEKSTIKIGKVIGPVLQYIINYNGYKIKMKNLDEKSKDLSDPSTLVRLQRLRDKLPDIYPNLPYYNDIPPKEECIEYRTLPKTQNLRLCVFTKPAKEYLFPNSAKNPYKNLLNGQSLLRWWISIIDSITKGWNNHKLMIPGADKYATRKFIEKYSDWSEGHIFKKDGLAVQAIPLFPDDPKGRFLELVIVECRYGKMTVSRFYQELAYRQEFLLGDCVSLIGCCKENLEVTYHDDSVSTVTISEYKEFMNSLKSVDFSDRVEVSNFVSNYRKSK
esBAF inh: blocks esBAF chromatin remodeling in mouse ES cells. Bmi1-luciferase knock-in reporter, 24 h; 100% = twice the neutral-well signal. reporter increase, % at 12.5 µM. actives 2% (n = 350,000). AID 602393; in the data active means activation above about 40%; inconclusive means no clear call, values can overlap the other calls;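 further: 0% = median of the plate's neutral control wells and 100% = double that signal; a rise in the Bmi1 reporter signal indicates esBAF inhibition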
SMARCA2 act: SMARCA2 function activation, primary screen | MG213 cells, MMTV-luciferase reporter, dexamethasone, overnight | activation, % at 9.1 µM | actives 1% (n = 370,000); in the data active means activation above about 7.8%;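 further: 0% = vehicle wells and 100% = reference activator wells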
dFosB act: activators of mouse delta FosB homodimer | activation, % at 25 µM | AID 493131 | P13346 | actives 0.99% (n = 340,000) | purified delta FosB, TAMRA-CDK5 oligo fluorescence polarization; percent of positive-control signal above neutral wells;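 active means mean activation above about 17%, with every replicate also reaching it, limit read from the data, passing the limit was not always enough; inconclusive means only one of the two conditions met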
SMARCA2 conf: SMARCA2 activation, confirmation screen | AID 652260 | MG213 cells, MMTV-luciferase with dexamethasone, luminescence, overnight; MG213 cells expressing E1A, Rb sequestered; DMSO wells 0%, reference activator 100% | activation, % at 9.1 µM | actives 30% (n = 3,500) | shares compounds with SMARCA2 act;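 active means activation above its plate's cutoff, the mean activation of tested wells plus 3 SD, cut at about 7.9% in these data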
VP16 Luc act: GAL4-VP16 reporter activation counter-screen; shares compounds with SMARCA2 act; HEK293 GAL4-VP16 pG5luc reporter, luciferase luminescence; scaled: DMSO wells 0%, SAHA wells 100%; activation, % at 9.1 µM; actives 41% (n = 3,500);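 active means activation above the solvent-only control well mean plus 3 SD, averaged across control plates, cut at about 5.2% in these data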
* hit, by the source's call; ? = inconclusive; . = no result given. Hits are enriched below; roughly 3.2% of the tested compounds scored in any of these assays.

SMILES | CDK5 p35 inh | DYRK1A inh | Rtt109 Vps75 | esBAF inh | SMARCA2 act | dFosB act | SMARCA2 conf | VP16 Luc act
CC(=O)Nc1ccc2c(c1)C(=O)c1ccccc1C2=O | -1.4 | -1.9 | 2.9 | 26.6 | 9.4* | -10.7 | 18.9* | 11.3*
COc1ccc(NC(=O)c2ccc3[nH]c(C)c(C)c3c2)cc1 | -0.2 | -5.0 | -1.0 | 58.1* | 18.2* | -9.6 | 9.5* | 4.1
CC(=O)Nc1nc(=O)c2ccccc2s1 | 0.4 | 5.9 | 3.4 | 5.6 | 8.3* | 0.6 | 1.0 | 2.1
CC(NC(=O)c1cc(COc2ccccc2)on1)c1nccs1 (configuration not stated) | -6.5 | 5.4 | -9.4 | 64.4* | 10.2* | -1.6 | 7.1 | 15.1*
COc1ccccc1Cn1c(/C=C/c2ccccc2)nc2ccccc21 | 1.6 | 2.6 | -2.5 | . | 2.8 | -1.0 | . | .
CC(=O)c1ccc(OCc2cc(C(=O)NC(C)c3cnn(C)c3)no2)cc1 (configuration not stated) | -0.5 | 3.3 | -7.4 | 11.4 | 3.3 | -6.9 | . | .
O=C(Nc1ccc(Cl)cn1)c1ccc([N+](=O)[O-])o1 | 0.3 | 3.4 | 17.5 | . | 10.8* | -0.9 | 13.8* | 3.9
Cc1ccsc1C(=O)NNC(=O)C1CC=CCC1C(=O)O (configuration not stated) | -1.7 | -9.3 | 1.5 | . | 8.6* | -1.4 | 2.6 | 2.4
COc1ccc(NC(=O)c2cc3ccccc3cc2O)cc1 | 0.3 | 1.5 | -1.4 | ? | -1.2 | -20.1 | . | .
O=C(Nc1nc2ccsc2c(=O)s1)c1ccco1 | . | . | . | . | 13.5* | . | 10.0* | 6.4*
Cc1ccccc1-n1c(C)nnc1SCC(=O)NNC(=O)c1ccccc1 | -2.8 | -3.0 | 5.6 | . | 8.0* | 11.4 | 5.1 | 1.5
O=C(Cn1nnc(-c2ccccc2)n1)NCc1cccs1 | 1.0 | -0.7 | . | -3.9 | -1.4 | -5.6 | . | .
CCNC(=O)C[C@H]1CC[C@@H]2[C@@H](COc3ccc(NC(=O)Nc4ccccc4OC)cc3C(=O)N2C)O1 | . | . | . | 0.3 | . | . | . | .
CO[C@H]1CN(C)C(=O)c2ccc(NC(=O)c3ccc(F)cc3)cc2OC[C@H](C)N(C(=O)CN(C)C)C[C@H]1C | . | . | . | 1.3 | . | . | . | .
Cn1c(=O)c2c(-c3ccccc3)n(-c3ccccc3)cc2n(C)c1=O | . | . | . | -11.7 | -1.4 | . | . | .
COc1ccc(-c2cc(CNc3nc(NC(C)C)nc4cc(-c5ccccc5)sc34)on2)cc1 | . | . | . | -83.4 | 11.7* | . | 3.1 | 4.0
Cc1nc2c(OCc3ccc(Cl)cc3)cccn2c1N(C)C(=O)CCC1CCCC1 | . | . | . | 9.9 | 8.3* | . | -3.7 | -0.8
O=[N+]([O-])c1ccc(-c2ccc(/C=N/Nc3nc(N4CCCCC4)nc(N4CCCCC4)n3)o2)cc1 | -0.5 | -6.1 | -0.2 | . | -3.3 | -2.8 | . | .
Oc1nc(Nc2cccc(Cl)c2)sc1/C=C1\C=Nc2ccccc21 | -0.9 | 3.2 | -2.0 | . | -1.1 | 10.4 | . | .
O=C(Nc1nc2ccccc2s1)c1ccc(F)cc1 | -2.5 | 7.5 | -17.2 | 10.3 | 2.1 | -7.1 | . | .
Oc1ccc(Nc2ccnc3cc(Cl)ccc23)cc1 | 1.0 | 1.1 | 0.6 | 9.7 | 7.2 | ? | . | .
COC(=O)/C(=C1/Oc2cc(C)oc(=O)c2S1)C(F)(F)F | 0.3 | 12.3 | 3.4 | -34.6 | 9.1* | 1.3 | -15.7 | 2.7
CC=Cc1ccc2n(c1=O)C[C@H]1[C@H](CO)[C@@H](C(=O)NCC3CC3)N(C(=O)C3CCOCC3)[C@@H]21 (mixture of isomers) | . | . | . | -2.2 | . | . | . | .
COc1ccc(C2/C(=C(/O)c3ccccc3)C(=O)C(=O)N2c2ccccn2)cc1 (configuration not stated) | 0.5 | 3.9 | 13.9 | 5.3 | 10.1* | -1.2 | 3.9 | 0.6
